Laboratory results as given in the supplement of paper PMC7695840.
Counter-ions that a name gives are not always drawn.

These compounds were tested on Staphylococcus aureus MW2 delta-mecA (mecA-) (assay: normalized GFP fluorescence (growth of mecA- strain) (fraction of control range); higher = more growth of mecA- strain). Settings: compound concentration: 150 uM; cefoxitin: subinhibitory; fluorescent label: GFP.
In short: (§1)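 Two pre-induced S. aureus MW2 strains, one with the gene labeled by DsRed and one lacking it labeled by GFP, were mixed 1:1 in LB with a subinhibitory antibiotic dose set daily. The mix went at 5 µL/well onto 150 μM compound (1.5% DMSO) in 1536-well plates, single replicate, and grew unshaken 20 h at 37 °C, 90% humidity. DsRed (540/590) and GFP (485/520) values were scaled per plate between single-strain control medians, and plates with high untreated ratios or rows with DsRed/GFP >10 were left out.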

| SMILES | normalized GFP fluorescence |
| --- | --- |
| CC(C)/N=c1\cc2n(-c3ccc(Cl)cc3)c3ccccc3nc-2cc1Nc1ccc(Cl)cc1 | 0.344 |
| CCCNC(C)C(=O)Nc1ccccc1C (stereo not given) | 0.223 |
| CCOC(=O)n1ccn(C)c1=S [Carbimazole] | 0.708 |
| COc1cc2nc(N(C)CCCNC(=O)C3CCCO3)nc(N)c2cc1OC (stereo not given) | 0.343 |
| CC(=O)CC(c1ccccc1)c1c(O)c2ccccc2oc1=O (stereo not given) | 0.718 |
| CCN1C(=O)NC(c2ccccc2)C1=O (stereo not given) | 0.469 |
| COc1cc2c(cc1OC)CC(=O)N(CCCN(C)C[C@H]1Cc3cc(OC)c(OC)cc31)CC2 [Ivabradine HCl (Procoralan)] | 0.478 |
| CN1CCC[C@@H]1CCO[C@](C)(c1ccccc1)c1ccc(Cl)cc1 [Clemastine Fumarate] | 0.00687 |
| CC(=O)OCC(=O)[C@@]1(OC(C)=O)[C@@H](C)C[C@H]2[C@@H]3C[C@H](F)C4=CC(=O)C=C[C@]4(C)[C@@]3(F)[C@@H](O)C[C@@]21C | 0.256 |
| NC(=O)N/N=C/c1ccc([N+](=O)[O-])o1 [Nitrofurazone (Nitrofural)] | 0.0137 |
| COc1ccc2c(c1)c(CC(=O)O)c(C)n2C(=O)c1ccc(Cl)cc1 | -0.013 |
| NC(=O)N1c2ccccc2CC(=O)c2ccccc21 | 0.596 |
| CCOC(=O)[C@H](CCc1ccccc1)N[C@@H](C)C(=O)N1[C@H](C(=O)O)C[C@H]2CCCC[C@@H]21 | 0.598 |
| CCN(C(=O)c1c(O)c2c(Cl)cccc2n(C)c1=O)c1ccccc1 | 0.0925 |
| Nc1cc(N2CCCCC2)nc(N)[n+]1[O-] | 0.524 |
| Cc1oncc1C(=O)Nc1ccc(C(F)(F)F)cc1 | 0.0504 |
| CC1(C)S[C@@H]2[C@H](NC(=O)[C@H](C(=O)O)c3ccsc3)C(=O)N2[C@H]1C(=O)O | 0.468 |
| COc1cc(C2Oc3ccc(C4Oc5cc(O)cc(O)c5C(=O)C4O)cc3OC2CO)ccc1O (stereo not given) [Silymarin (Silybin B)] | 0.34 |
| Clc1ccc(CSC(Cn2ccnc2)c2ccc(Cl)cc2Cl)cc1 (stereo not given) | -0.00367 |
| C#C[C@]1(OC(C)=O)CC[C@H]2[C@@H]3CCC4=C[C@@H](OC(C)=O)CC[C@@H]4[C@H]3CC[C@@]21C | 0.192 |

| SMILES | normalized GFP fluorescence |
| --- | --- |
| CCCCCCOC(=O)NC(=N)c1ccc(NCc2nc3cc(C(=O)N(CCC(=O)OCC)c4ccccn4)ccc3n2C)cc1 [BIBR-1048 (Dabigatran)] | 0.0654 |
| COC(=O)C1=C(C#N)NC(C)=C(C(=O)OC(C)C)C1c1cccc([N+](=O)[O-])c1 (stereo not given) [Nilvadipine (ARC029)] | 0.333 |
| Cn1cnc([N+](=O)[O-])c1Sc1ncnc2[nH]cnc12 | 0.269 |
| O=C(O)c1ccccc1C(=O)Nc1ccc(S(=O)(=O)Nc2nccs2)cc1 | 0.538 |
| C[C@H]1O[C@@H](O[C@H]2[C@@H](O)C[C@H](O[C@H]3[C@@H](O)C[C@H](O[C@H]4CC[C@@]5(C)[C@H](CC[C@@H]6[C@@H]5CC[C@]5(C)[C@@H](C7=CC(=O)OC7)CC[C@]65O)C4)O[C@@H]3C)O[C@@H]2C)C[C@H](O)[C@@H]1O | 0.212 |
| COC(c1ccccc1)(c1ccccc1)[C@H](Oc1nc(C)cc(C)n1)C(=O)O [Ambrisentan] | 0.466 |
| C[C@]12CC[C@@H]3c4ccc(O)cc4CC[C@H]3[C@@H]1CCC2=O [Estrone] | 0.136 |
| CNC(=O)c1cc(Oc2ccc(NC(=O)Nc3ccc(Cl)c(C(F)(F)F)c3)c(F)c2)ccn1 [Regorafenib (BAY 73-4506)] | 0.0128 |
| C[C@](N)(Cc1ccc(O)c(O)c1)C(=O)O | 0.258 |
| CCCc1cc(=O)[nH]c(=S)[nH]1 | 0.668 |
| CCCC(CCC)C(=O)O [Valproic acid sodium salt (Sodium valproate)] | 0.506 |
| O=C1CCc2ccc(OCCCCN3CCN(c4cccc(Cl)c4Cl)CC3)cc2N1 | 0.0969 |
| CC(=O)/N=c1/sc(S(N)(=O)=O)nn1C | 0.574 |
| CCc1nn(CCCN2CCN(c3cccc(Cl)c3)CC2)c(=O)n1CCOc1ccccc1 | 0.108 |
| O=C(O)Cc1ccccc1Nc1c(Cl)cccc1Cl [Diclofenac] | 0.0393 |
| CCCSc1ccc2[nH]c(NC(=O)OC)nc2c1 | 0.251 |
| CC(C)CN(C[C@@H](O)[C@H](Cc1ccccc1)NC(=O)O[C@H]1CCOC1)S(=O)(=O)c1ccc(N)cc1 [Amprenavir (Agenerase)] | 0.174 |
| CC(C)C(=O)Oc1ccc(CO)cc1[C@H](CCN(C(C)C)C(C)C)c1ccccc1 [Fesoterodine fumarate (Toviaz)] | 0.00662 |
| COc1cc(/C=C/C(=O)N2CCN(CC(=O)N3CCCC3)CC2)cc(OC)c1OC [Cinepazide maleate] | 0.547 |
| CCS(=O)(=O)CCn1c([N+](=O)[O-])cnc1C | 0.603 |

These compounds were tested on Staphylococcus aureus MW2 (mecA+) (assay: normalized DsRed fluorescence (growth of mecA+ strain) (fraction of control range); higher = more growth of mecA+ strain). Settings: compound concentration: 150 uM; cefoxitin: subinhibitory; fluorescent label: DsRed.
In short: as §1

| SMILES | normalized DsRed fluorescence |
| --- | --- |
| CC(C)/N=c1\cc2n(-c3ccc(Cl)cc3)c3ccccc3nc-2cc1Nc1ccc(Cl)cc1 | 1.15 |
| CCCNC(C)C(=O)Nc1ccccc1C (stereo not given) | 0.919 |
| CCOC(=O)n1ccn(C)c1=S [Carbimazole] | 0.813 |
| COc1cc2nc(N(C)CCCNC(=O)C3CCCO3)nc(N)c2cc1OC (stereo not given) | 0.686 |
| CC(=O)CC(c1ccccc1)c1c(O)c2ccccc2oc1=O (stereo not given) | 0.285 |
| CCN1C(=O)NC(c2ccccc2)C1=O (stereo not given) | 1.21 |
| COc1cc2c(cc1OC)CC(=O)N(CCCN(C)C[C@H]1Cc3cc(OC)c(OC)cc31)CC2 [Ivabradine HCl (Procoralan)] | 0.555 |
| CN1CCC[C@@H]1CCO[C@](C)(c1ccccc1)c1ccc(Cl)cc1 [Clemastine Fumarate] | 0.338 |
| CC(=O)OCC(=O)[C@@]1(OC(C)=O)[C@@H](C)C[C@H]2[C@@H]3C[C@H](F)C4=CC(=O)C=C[C@]4(C)[C@@]3(F)[C@@H](O)C[C@@]21C | 1.11 |
| NC(=O)N/N=C/c1ccc([N+](=O)[O-])o1 [Nitrofurazone (Nitrofural)] | 0.0574 |
| COc1ccc2c(c1)c(CC(=O)O)c(C)n2C(=O)c1ccc(Cl)cc1 | 0.261 |
| NC(=O)N1c2ccccc2CC(=O)c2ccccc21 | 0.408 |
| CCOC(=O)[C@H](CCc1ccccc1)N[C@@H](C)C(=O)N1[C@H](C(=O)O)C[C@H]2CCCC[C@@H]21 | 0.51 |
| CCN(C(=O)c1c(O)c2c(Cl)cccc2n(C)c1=O)c1ccccc1 | 0.805 |
| Nc1cc(N2CCCCC2)nc(N)[n+]1[O-] | 0.731 |
| Cc1oncc1C(=O)Nc1ccc(C(F)(F)F)cc1 | 1.25 |
| CC1(C)S[C@@H]2[C@H](NC(=O)[C@H](C(=O)O)c3ccsc3)C(=O)N2[C@H]1C(=O)O | 0.864 |
| COc1cc(C2Oc3ccc(C4Oc5cc(O)cc(O)c5C(=O)C4O)cc3OC2CO)ccc1O (stereo not given) [Silymarin (Silybin B)] | 0.987 |
| Clc1ccc(CSC(Cn2ccnc2)c2ccc(Cl)cc2Cl)cc1 (stereo not given) | 0.00806 |
| C#C[C@]1(OC(C)=O)CC[C@H]2[C@@H]3CCC4=C[C@@H](OC(C)=O)CC[C@@H]4[C@H]3CC[C@@]21C | 0.568 |

| SMILES | normalized DsRed fluorescence |
| --- | --- |
| CCCCCCOC(=O)NC(=N)c1ccc(NCc2nc3cc(C(=O)N(CCC(=O)OCC)c4ccccn4)ccc3n2C)cc1 [BIBR-1048 (Dabigatran)] | 0.815 |
| COC(=O)C1=C(C#N)NC(C)=C(C(=O)OC(C)C)C1c1cccc([N+](=O)[O-])c1 (stereo not given) [Nilvadipine (ARC029)] | 1.55 |
| Cn1cnc([N+](=O)[O-])c1Sc1ncnc2[nH]cnc12 | 1.03 |
| O=C(O)c1ccccc1C(=O)Nc1ccc(S(=O)(=O)Nc2nccs2)cc1 | 0.763 |
| C[C@H]1O[C@@H](O[C@H]2[C@@H](O)C[C@H](O[C@H]3[C@@H](O)C[C@H](O[C@H]4CC[C@@]5(C)[C@H](CC[C@@H]6[C@@H]5CC[C@]5(C)[C@@H](C7=CC(=O)OC7)CC[C@]65O)C4)O[C@@H]3C)O[C@@H]2C)C[C@H](O)[C@@H]1O | 0.724 |
| COC(c1ccccc1)(c1ccccc1)[C@H](Oc1nc(C)cc(C)n1)C(=O)O [Ambrisentan] | 0.281 |
| C[C@]12CC[C@@H]3c4ccc(O)cc4CC[C@H]3[C@@H]1CCC2=O [Estrone] | 1.11 |
| CNC(=O)c1cc(Oc2ccc(NC(=O)Nc3ccc(Cl)c(C(F)(F)F)c3)c(F)c2)ccn1 [Regorafenib (BAY 73-4506)] | 0.0729 |
| C[C@](N)(Cc1ccc(O)c(O)c1)C(=O)O | 0.703 |
| CCCc1cc(=O)[nH]c(=S)[nH]1 | 0.582 |
| CCCC(CCC)C(=O)O [Valproic acid sodium salt (Sodium valproate)] | 0.638 |
| O=C1CCc2ccc(OCCCCN3CCN(c4cccc(Cl)c4Cl)CC3)cc2N1 | 0.824 |
| CC(=O)/N=c1/sc(S(N)(=O)=O)nn1C | 0.53 |
| CCc1nn(CCCN2CCN(c3cccc(Cl)c3)CC2)c(=O)n1CCOc1ccccc1 | 0.736 |
| O=C(O)Cc1ccccc1Nc1c(Cl)cccc1Cl [Diclofenac] | 0.175 |
| CCCSc1ccc2[nH]c(NC(=O)OC)nc2c1 | 0.742 |
| CC(C)CN(C[C@@H](O)[C@H](Cc1ccccc1)NC(=O)O[C@H]1CCOC1)S(=O)(=O)c1ccc(N)cc1 [Amprenavir (Agenerase)] | 0.506 |
| CC(C)C(=O)Oc1ccc(CO)cc1[C@H](CCN(C(C)C)C(C)C)c1ccccc1 [Fesoterodine fumarate (Toviaz)] | 1.38 |
| COc1cc(/C=C/C(=O)N2CCN(CC(=O)N3CCCC3)CC2)cc(OC)c1OC [Cinepazide maleate] | 0.533 |
| CCS(=O)(=O)CCn1c([N+](=O)[O-])cnc1C | 1.08 |
